S1P3 antagonist: S1P3 receptor antagonists, primary screen, cell-based | CHO S1P3 NFAT-BLA reporter, FRET fluorescence, antagonist mode | inhibition, % at 4.98 µM | 170,000 compounds, 0.27% hits | AID 485, 2006;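 active means inhibition above the plate cutoff, the mean inhibition of test wells on that plate plus 3 SD, cut at about 28% in these data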;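 further: cells challenged with S1P at its EC80 of 0.8 µM; blue over green emission ratio from cleaved BLA substrate after 4 h stimulation; 0% = S1P-stimulated wells and 100% = unstimulated DMSO-only wells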
Cl transport mod: KCC2 cotransporter modulators, thallium flux, primary screen, cell-based, HEK293 KCC2, FluoZin-2 fluorescence, MLSMR; 190,000 compounds, 2.2% hits; B-score of Tl+ flux slope (higher = more flux/activation; lower = inhibition) at 10 µM; KCC2 cells, thallium flux FluoZin-2 fluorescence; AID 1456, 2008;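 active means thallium flux slope and its plate-corrected score both differing from the plate sample mean at a set confidence after two filtering rounds, in either direction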;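 further: slope of fluorescence scaled to starting intensity during 10 to 20 s after thallium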
EP2 antag: human EP2 receptor antagonists, primary screen, TR-FRET cAMP, C6 glioma cells | C6 glioma cells expressing human EP2; cells stimulated with saturating PGE2 | inhibition, % at 25 µM | 260,000 compounds, 0.52% hits;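 active means percent inhibition above 40 after rounding to a whole number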;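 further: rat C6 glioma host cells with rolipram phosphodiesterase inhibitor present; the protocol text gives 20 µM as final concentration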
Target sequence (P43116 whole entry, looked up): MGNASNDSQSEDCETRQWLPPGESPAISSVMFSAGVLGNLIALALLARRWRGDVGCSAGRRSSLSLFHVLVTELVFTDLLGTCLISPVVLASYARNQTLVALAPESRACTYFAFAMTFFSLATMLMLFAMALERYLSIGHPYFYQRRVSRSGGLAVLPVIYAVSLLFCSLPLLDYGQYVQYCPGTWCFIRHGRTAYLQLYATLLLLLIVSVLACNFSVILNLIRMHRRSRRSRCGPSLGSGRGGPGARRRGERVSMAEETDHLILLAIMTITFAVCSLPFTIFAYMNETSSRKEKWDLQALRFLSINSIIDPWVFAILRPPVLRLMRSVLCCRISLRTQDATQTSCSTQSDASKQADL
EP2 modulator: EP2 receptor modulators, cAMP readout, primary screen, cell-based, HTRF cAMP, PGE2 stimulation. Prostaglandin E2 receptor EP2 subtype (Homo sapiens), P43116. EP2-expressing cells, cAMP HTRF FRET, PGE2 co-stimulation. induction, % at 25 µM. 260,000 compounds, 0.83% hits;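 active means compounds whose cAMP rise, as percent of the full-agonist control response, exceeds 60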;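 further: rat C6 glioma line stably carrying human EP2 under a CMV promoter; the protocol text gives 20 µM as final concentration; 100% = response of wells given 1 µM PGE2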
EP2 confirm: cAMP induction in EP2, EP4, beta2-AR and parental cells, confirmation, counter-screen for EP2 modulator project, cell-based, five parallel assays, C6 glioma, HEK293. shares compounds with EP2 modulator. AID 1080, 2008. cAMP HTRF induction; plus low (about EC15) PGE2 agonist. calls only at 20 µM (by protocol). 1,300 compounds, 47% hits;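 active means cAMP induction above 50% in the main assay while under 30% in all four parallel counter assays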;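 further: rat C6 glioma cells stably expressing human EP2 receptor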
* = called active by the depositor; i = inactive; x = no result given; + = active, no number. Sampled rows, rich in hits. Any-hit rate of the full collection: about 3.1%.

SMILES	S1P3 antagonist	Cl transport mod	EP2 antag	EP2 modulator	EP2 confirm
O=C(CSc1nc(-c2ccccc2)cc(C(F)(F)F)n1)NCC1CCCO1 (configuration not stated)	x	x	12.3	-93.5	x
Cc1cccc2cc(C#N)c(SCC(=O)Nc3ccc(F)cc3)nc12	x	x	24.5	10.3	x
Cn1c(=O)[nH]c(=O)c2c1nc(CN1CCN(c3cccc(Cl)c3)CC1)n2Cc1ccccc1Cl	-10.3	0.0221	5.9	69.2*	i
CC(C)OCC1CC(CC(=O)Nc2nncs2)C(=O)O1 (configuration not stated)	x	x	8.2	4.1	x
Cc1ccc2c3c(cccc13)-c1ccccc1C2=O	1.8	0.311	5.1	79.4*	+
CC1CCCC(C)N1C(=O)c1ccccc1Nc1ccc(SC(F)F)cc1 (configuration not stated)	x	1.51	2.8	76.5*	i
O=C(Nc1ccc2oc(-c3ccncc3)nc2c1)c1ccc2c(c1)OCCO2	3.0	-0.26	6.5	-8.0	x
O=C(O)c1ccc(-c2nc(-c3cccc(C(F)(F)F)c3)cs2)cc1	-26.9	-0.702	7.3	69.9*	+
Cc1ccc2[nH]c3c(=S)nc[nH]c3c2c1	-1.4	0.77	12.2	88.0*	i
Cc1ccc2[nH]c(=O)c(C(c3nnnn3C3CCCCC3)N3CCN(C)CC3)cc2c1 (configuration not stated)	x	x	14.1	-21.7	x
Cc1cc(=O)[nH]c(SCC(=O)Nc2ccc(C(=O)O)cc2)n1	x	-0.0994	1.8	-7.6	x
CCCOC(=O)c1ccc(NC(=O)c2cn(CC)c3nc(C)ccc3c2=O)cc1	x	-0.0613	x	67.2*	i
CCn1c2c(c3cc(OCC(C)C)ccc31)CCCC2=O	x	-1.26	17.5	74.5*	+
Cc1ccc(S(=O)(=O)Nc2ccc(Cl)cc2C(=O)c2ccc(F)cc2)cc1	-2.1	2.23	20.1	67.0*	i
Clc1ccccc1Cn1c(/C=C/c2ccco2)nc2ccccc21	8.6	-0.297	8.8	70.6*	i
COc1ccc2c(COC(=O)c3n[nH]c4ccccc34)cc(=O)oc2c1	x	-2.09	10.2	74.5*	i
Cc1c(-n2cc(C(=O)c3cc(Cl)ccc3O)cc(C#N)c2=O)c(=O)n(-c2ccccc2)n1C	x	-0.00496	6.5	23.4	x
Cc1ccc(NC(=O)COC(=O)c2ccccn2)c(C)c1	x	x	8.7	-8.5	x
CCc1ccc(NC(=O)CN(c2ccccc2)S(=O)(=O)N(C)C)cc1	-1.2	-0.594	11.1	-20.5	x
CCCC/C(=N\NC(=O)c1ccc(Br)o1)c1ccccc1	-13.9	1.56	17.9	55.0	i
Cn1c(-c2sc3cc(C(F)(F)F)cnc3c2-c2ccccn2)n[nH]c1=S	-18.7	0.209	9.2	32.5	x
COc1ccc(C(=O)O)cc1NC(=S)NC(=O)c1ccc(-c2ccc(Cl)cc2)o1	-17.3	-2.2	7.7	95.0*	+
CN(C)c1oc(-c2ccccc2Cl)nc1P(=O)(c1ccccc1)c1ccccc1	x	-2.34	5.0	70.6*	+
CCCSc1nc(N2CCOCC2)c2c(c1C#N)CCCC2	x	x	14.9	65.8*	+
Cc1ccc(C(=O)O)cc1NC(=S)NC(=O)c1ccc(-c2ccccc2)cc1	2.5	-3.79	9.2	74.1*	+
SMILES	S1P3 antagonist	Cl transport mod	EP2 antag	EP2 modulator	EP2 confirm
O=C(OCN1C(=O)c2ccccc2C1=O)C1CCCCC1	-11.4	x	11.1	13.5	x
COc1cc(Cl)c(C2C(C#N)=C(N)OC3=C2C(=O)CC(C)(C)C3)cc1OC (configuration not stated)	x	x	7.3	-5.3	x
COC(=O)Cc1[nH]n(-c2nc3ccccc3s2)c(=O)c1C(C)=Nc1ccc(C)cc1	0.2	2.48	5.7	-11.7	x
C#CCn1c(S(=O)(=O)Cc2ccccc2Cl)nc(-c2ccccc2)c1-c1ccccc1	x	x	3.0	71.6*	+
CCn1c2ccccc2c2cc([N+](=O)[O-])ccc21	3.3	-0.464	4.3	76.7*	+
CCOC(=O)c1cnn(-c2nc(-c3ccc(F)cc3)cs2)c1C(F)(F)F	x	0.813	8.1	65.3*	i
COC(=O)c1nc(NC(=S)NC(=O)c2ccco2)sc1C	x	x	15.7	-33.1	x
COC(=O)c1ccccc1NC(=O)N[C@@H](C)C(=O)OC	x	x	5.6	27.3	x
C=CCn1c(CCc2cc(C(C)(C)C)c(O)c(C(C)(C)C)c2)n[nH]c1=S	6.7	1.35	6.6	58.1	i
CC(C)(C)C(=O)COC(=O)c1ccccc1NC(=O)c1ccco1	x	x	8.2	25.9	x
Cc1cc2oc(C(=O)NCC(C)n3cncn3)cc(=O)c2cc1C (configuration not stated)	x	x	0.0	-24.2	x
CC(=O)OC[C@@]1(O)C[C@@]23CCC4c5ccoc5CC[C@]4(C)C2CC[C@@H]1C3 (some centres not stated)	x	x	8.9	68.5*	i
COc1ccc(-c2nc3ccccc3n2Cc2ccccc2)cc1	x	-0.242	12.6	68.5*	+
O=C1CCC(c2ccccc2)=NN1Cc1c(F)cccc1Cl	10.3	-0.0108	2.2	66.4*	+
COc1ccccc1NC(=O)CSc1nnc2c(C)cc3ccccc3n12	x	x	21.4	-19.3	x
CCOP(=O)(OCC)c1nc(-c2cccc3ccccc23)oc1NCCc1ccc(OC)cc1	-6.7	-0.101	5.4	56.0	i
OC(CN1CCN(c2ccccc2Cl)CC1)c1ccc2c(c1)OCCCO2 (configuration not stated)	x	x	7.4	-61.1	x
N#Cc1c(-c2ccco2)nc(SCc2ccc(F)cc2)[nH]c1=O	-13.7	-1.06	x	75.3*	i
CC(=O)c1cccc(NC(=O)CSc2nnc3c4c5c(sc4nc(C)n23)CCCC5)c1	x	x	12.0	11.7	x
CCOc1cc(/C=N/NC(=O)Cn2nc([N+](=O)[O-])cc2C)cc(Br)c1OCc1ccccc1F	x	-0.441	1.2	3.5	x
C1=C(c2ccccc2)Nc2ccccc2N=C1c1ccccc1	12.9	0.28	2.7	66.2*	+
O=C(C1CC(c2ccc(F)cc2)=NO1)N1CCc2ccccc2C1 (configuration not stated)	1.0	-0.773	7.5	-14.8	x
COc1ccc(/C=C(/C(=O)c2ccc(Cl)cc2Cl)n2cncn2)cc1	x	-0.0092	7.4	-7.6	x
Cn1c(=O)[nH]c(=O)c2c1nc(N1CCCCCC1)n2Cc1cccc2ccccc12	x	x	-3.9	65.8*	i
CCOP(=O)(OCC)c1nc(-c2ccc(F)cc2)oc1NCc1ccccc1	5.8	-1.97	0.8	72.4*	+
